Data from PubChem BioAssay (EPA / NIEHS).
Values joined by “and” are separate entries in the source; they are usually repeats but may differ in a detail not shown here. Equal values may be shown once. Where a structure was tested more than once in an assay, its records may differ in their call. Active and inactive are the calls of the source. Rule for the calls: active = hit-call score of the fitted dose curve at least 0.9, where 1 is the maximum; inactive = score below 0.9.

Read-out: Interleukin-10 (IL10), IL10 (gene 3586)
Assay: BSK_IMphg_IL10: BioMAP Diversity Plus: IMphg Assay for Interleukin-10 (IL10) Biomarker Activity (AID 2284294)
Conditions: primary human endothelial cells with macrophages
Description: BSK_IMphg is a cell-based, multiplexed-readout assay that uses venular endothelial cells and macrophages, a human vascular primary cell, with measurements taken at 24 hours after chemical dosing in a microplate: 96-well plate.BSK_IMphg_IL10 is an assay component measured in the BSK_IMphg assay. It measures IL-10 antibody related to regulation of gene expression using ELISA technology.Data from the assay component BSK_IMphg_IL10 was analyzed at the endpoint, BSK_IMphg_IL10, in the positive analysis fitting direction relative to DMSO as the negative control and baseline of activity. Using a type of binding reporter, gain or loss-of-signal activity can be used to understand protein changes. To generalize the intended target to other relatable targets, this assay endpoint is annotated to the 'cytokine' intended target family, where the subfamily is 'interleukins'.
The levels of cell surface (or secreted, indicated by the prefix "s") biomarker endpoints were measured by ELISA. Overt cytotoxicity to cells in confluent adherent cultures (all systems other than the BT system) was assessed by measuring total protein levels using sulforhodamine B (SRB) staining in parallel cultures at the time of biomarker measurements, indicated as SRB endpoints. For proliferation assays for adherent cell types, individual cell types are cultured at sub-confluence and relative cell numbers quantified by SRB staining at time points optimized for each system (48 h: 3C and CASM3C systems; 72 h: BT and HDF3CGF systems; 96 h: SAg system). SRB was performed by staining cells with 0.1% SRB after fixation with 10% TCA and reading wells at 560 nm.Viability and proliferation of PBMC (T cells) was quantified by Alamar Blue reduction for the SAg and BT systems. For PBMC viability (referred to as PBMC Cytotoxicity within the assay endpoint names), cells were plated (75,000/well in a 96-well plate) and then chemical samples added for 1 h before addition of activators, SEB and TSST-1 (20 ng/mL final concentration each). Cells were incubated for 90 h. Then, Alamar Blue (20 uL/well) (Invitrogen, Cat DAL1100) was added for 6 h, and the plates were read with a fluorescence microplate reader at 546/580 nm (excitation/emission). For PBMC proliferation, cells were plated and activated as above but incubated for only 16 h prior to addition of Alamar Blue. Plates were read after 6 h.

Row | Structure (SMILES) | outcome | AC50
1 | O=C(O)C(F)(F)OC(F)(F)C(F)(F)OC(F)(F)F | inactive | 
2 | O=C(O)C(F)(OC(F)(F)C(F)(F)C(F)(F)F)C(F)(F)F (stereo not given) | inactive | 673 nM (active) and 652 nM (active)
3 | OCC(F)(F)OC(F)(F)C(F)(F)OC(F)(F)CO | inactive | 
4 | C=CC(=O)OCC(F)(F)C(F)F |  | 43.4 µM (active) and 39.2 µM (active)
5 | COC(=O)C(F)(F)C(F)(F)OC(F)(C(F)(F)F)C(F)(F)OC(F)=C(F)F (stereo not given) | inactive | 
6 | FC(F)(F)C(F)(C(F)(F)F)C(F)(F)C(F)(F)CC1CO1 (stereo not given) | inactive | 
7 | O=C(O)C(F)(F)OC(F)(F)C(F)(F)OC(F)(F)C(=O)O | inactive | 
8 | OCC(F)(F)OC(F)(F)C(F)(F)OC(F)(F)C(F)(F)OC(F)(F)CO |  | 30 µM (active)
9 | O=C(O)C(F)(F)C(F)(F)C(=O)O | inactive | 
10 | O=C(O)C=CC(F)(C(F)(F)F)C(F)(F)F | inactive | 
11 | O=S(=O)(F)C(F)(F)C(F)(F)C(F)(F)C(F)(F)C(F)(F)C(F)(F)C(F)(F)C(F)(F)F | inactive | 
12 | CC(O)C(F)(F)C(F)(F)F (stereo not given) | inactive | 
13 | NC(=O)C(F)(F)C(F)(F)F | inactive | 
14 | OCC(F)(F)OC(F)(F)C(F)(F)OC(F)(F)C(F)(F)OC(F)(F)F |  | 45.9 µM (active) and 42.6 µM (active)
